# Measured values from the supplement of paper PMC3334620.
# In all, about 33,000 sequences were measured (“E-score (-0.5 to 0.5)”: median about -0.017, highest 2% from about 0.3 on). Many of the other results were omitted from the sample, so the highest values are more common in it than they were.
# Molecular target: T1, Sut1 (UniProt P53032)
# T1 sequence: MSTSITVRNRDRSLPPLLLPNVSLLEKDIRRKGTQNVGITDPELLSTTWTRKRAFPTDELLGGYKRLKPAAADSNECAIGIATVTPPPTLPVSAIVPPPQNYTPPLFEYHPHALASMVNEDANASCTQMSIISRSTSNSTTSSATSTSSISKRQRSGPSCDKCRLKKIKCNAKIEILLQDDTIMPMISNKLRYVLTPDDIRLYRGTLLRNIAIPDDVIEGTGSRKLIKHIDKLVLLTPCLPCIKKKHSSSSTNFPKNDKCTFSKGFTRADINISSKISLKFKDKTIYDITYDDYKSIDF
# Assay: PBM E-score (8-mer binding enrichment) (E-score (-0.5 to 0.5)); higher = stronger / more preferred TF binding
# Settings: protein concentration: 200 nM; construct: GST-full length
# How it was run: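 Universal all-10-mer Agilent arrays, double-stranded by primer extension on fresh or once-stripped slides, were probed with about 100-200 nM GST-tagged yeast transcription factors made by PURExpress. Fluorescent anti-GST detected bound protein, and masliner normalised the scans. E-scores from the Universal PBM Analysis Suite were given to each ungapped eight-base word pooled with its reverse complement.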
row,Sequence,PBM E-score
1,CACCGGCG,0.117
2,GCGGAGAA,0.279
3,CATTGATA,0.139
4,CAAATTAA,0.189
5,ATTCCGTG,0.273
6,AAACCCGA,0.198
7,TATTCGCA,0.0506
8,ACCAACAT,0.0524
9,CCGGAACC,0.185
10,CATATGTC,-0.0849
11,ACTCGAGT,0.0517
12,CCCCGTAA,0.0974
13,GTACGGAA,0.22
14,ATACAAAC,0.298
15,GCATACAA,0.0888
16,CCAAGAAA,0.241
17,AGAATCCG,0.00193
18,AAGGCTGG,-0.146
19,GACACCGC,-0.0517
20,ATTTTGTG,0.239
21,ATATTTAC,0.282
22,ACCCTATC,0.0201
23,AACTTTAA,0.325
24,TATTCCGA,0.321
25,AAAAAAAA,0.228

row,Sequence,PBM E-score
1,CCGGTCAG,-0.0559
2,ACATCGGC,-0.0386
3,AGTAATAG,0.063
4,GATACGGC,-0.104
5,TGGTTAAA,0.159
6,TCTTCTAA,0.188
7,TCCGTAGA,0.361
8,AATAATTA,0.329
9,ATCTCCGA,0.477
10,AGATCGTC,-0.0781
11,GGAGTAAC,0.258
12,ATTACTCA,0.162
13,ACTATTCT,0.0103
14,ACATCGGA,0.351
15,CGAACTCC,0.391
16,AGAGCGCG,-0.155
17,AGCTCGGA,0.336
18,CCTATCGC,-0.115
19,CGCCGAAG,0.0368
20,AGGCAGGC,-0.208
21,CGAGTTTA,0.0867
22,GAACTGTC,0.00324
23,AGCAGAAA,0.175
24,GCCTGGCA,-0.3
25,GCCGGAAA,0.244

row,Sequence,PBM E-score
1,CACCGTAC,0.0478
2,GCAGGGAA,0.0261
3,AACCAACC,-0.178
4,GGGTTAAC,0.0764
5,AAAAATTC,0.235
6,AGACGAGG,-0.182
7,CAACCGGA,0.338
8,CATAAGGA,-0.134
9,ATATAACG,0.299
10,GAGTCGGA,0.324
11,CAAACTCG,-0.013
12,TCTCCGAA,0.446
13,GATGTATA,0.0593
14,CCAGCTGG,-0.188
15,CAAGGCCC,-0.132
16,CGGGAGAG,-0.0788
17,ATTTCGGG,0.0466
18,ACGCGGCC,-0.273
19,AGAACTAC,0.0481
20,TACAATGA,0.153
21,TCATTAAA,0.315
22,AGGGACTC,-0.186
23,GTAATTCA,0.182
24,GTAGACAA,0.157
25,ACGGTGCC,-0.0952

row,Sequence,PBM E-score
1,CGGAGCAA,0.311
2,GTTATAAA,0.303
3,ATGGGAAA,0.0371
4,GTTTGGCA,-0.0612
5,CTACAAAC,0.0828
6,CGGAGCGA,0.325
7,CAAAGAAA,0.115
8,AGAATCCA,0.00183
9,CTTTTGTA,0.259
10,CGCCGAAA,-0.00015
11,ATGCGGAA,0.0745
12,CAGACTAG,-0.288
13,AAATTCCA,0.241
14,AATCAAGA,0.0025
15,AGTCCGAT,0.486
16,GGCAAACA,-0.119
17,CCGAAAAA,0.352
18,CTTCGGCC,-0.00176
19,CATTCGGG,-0.0375
20,ATGAGTCA,-0.0351
21,AACGGACC,0.191
22,ATATAAAG,0.177
23,AACTCGGA,0.341
24,TACGGAAA,0.278
25,CTCTTAAC,0.042

row,Sequence,PBM E-score
1,CCAACTCC,0.387
2,CACTCCTG,-0.0764
3,GATATTGA,0.234
4,AGAACTCC,0.31
5,ACCCGGAT,-0.107
6,ATAGTCCA,0.0136
7,GGCCCGCA,-0.113
8,CAGTTGGG,-0.207
9,ATTGAAAC,0.184
10,ACCCACTC,0.00249
11,ATTTCGGC,0.0959
12,TTATACAA,0.326
13,AAAACTAA,0.353
14,AGCTGCAG,0.0539
15,CGTAAGAC,-0.071
16,GATGCTAA,0.0485
17,CATACGGG,-0.186
18,GCCGTCCA,0.00979
19,CAAGGGGA,-0.185
20,TCGTTCCA,-0.0676
21,GCCCGAAC,-0.00475
22,CGCCGTAG,0.0361
23,CAATCTCC,0.312
24,CATAGGGA,-0.0219
25,AGAGAGCG,-0.0777

row,Sequence,PBM E-score
1,AGGATGCG,-0.116
2,GGATAAAA,0.252
3,CCCCAGGC,-0.303
4,CAAGCCAA,-0.059
5,CTGTCCTA,-0.0818
6,ACATTAAA,0.259
7,TACACGGA,0.335
8,GCAGAATA,-0.0687
9,AAGAGACC,-0.0189
10,GCATCGGC,-0.241
11,AATGATAA,0.299
12,GTCCGAAA,0.447
13,ATTTGCTC,0.141
14,AATGATAG,0.251
15,ATGGTCGG,0.0544
16,AGCCTACT,-0.134
17,AATATAAA,0.315
18,AACCAGCT,-0.0518
19,ATGAATAA,0.146
20,CATATTGG,0.112
21,ATCAATTA,0.31
22,AAGGGTCT,-0.114
23,ACATCGGT,-0.034
24,AGACCTCC,-0.207
25,GAGTCCGC,0.282

row,Sequence,PBM E-score
1,GTCTCGTA,-0.0582
2,CTCCGTTA,0.335
3,CCGCCTAG,-0.166
4,AGTAATAT,0.312
5,GAATTATA,0.335
6,TTAATAAA,0.341
7,CATACTCA,-0.0521
8,ATAATAAT,0.295
9,ATCGCTGC,-0.111
10,AGGAGATA,-0.155
11,CTGCGAGC,-0.126
12,GGCTCATA,-0.0389
13,ATTACATA,0.154
14,CATTCGGC,-0.0155
15,GAATATGC,0.0981
16,ACTAATCA,0.139
17,AGGAGTGC,-0.143
18,TGTCAGAA,-0.0161
19,TCCTCCGA,0.0213
20,ACCATCGA,-0.151
21,AGCTATAG,-0.136
22,GCCGGCGC,0.089
